Reference: PubChem BioAssay
“And” between values parts separate entries of the source, which are not always exact repeats. Identical values can stand only once. The source made the active and inactive calls.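 How the source made its calls, unless noted: active means compounds whose cell count with miR-34 switched on is under 0.7 times the count with it off; inactive means the rest.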

Key:
[1] = hESC survival regulators, cell-based (AID 493140; call rule not given here;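 further: cells exposed to compounds for four days before counting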); settings: human embryonic stem cell survival screen; stronger effect = higher value
[2] = liver-stage malaria parasite growth inhibition, primary screen, cell-based, HepG2, luciferase luminescence, HepG2 viability (AID 624349; in the data active means parasite load remaining mostly below about 12%, no sharp cut-off; inactive means mostly above about 10%;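 further: 100% = mean of DMSO negative control wells on the same plate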); settings: P. berghei liver stage in HepG2, luciferase luminescence, concentration not given here; parasite load remaining: stronger effect = lower value; viability: measured here: HepG2 viability without parasites
[3] = differential killing of epithelial or mesenchymal cells, primary screen, imaging, PC-3E GFP, TEM4-18 mCherry, co-culture (AID 1345086;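 active means compounds killing one labelled cell type while sparing the other, by normalised counts and ratio limits, not self-fluorescent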;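 on all read-outs here: cells exposed to compound for 72 h before imaging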;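 on red/green cell ratio (normalised): normalised mesenchymal count divided by normalised epithelial count so high means epithelial killing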); settings: imaging cell counts, at 1 µM; for red/green cell ratio (normalised): actives lie on both sides, counts scaled to control wells, 1 = unselective
[4] = sensitizers of A549 cells to miR-34 induction, primary screen, imaging, A549 dox-inducible miR-34, nuclei and caspase counts (AID 1347080); settings: A549 miR-34 inducible, Hoechst nuclei count, 48 h
[5] = survival rescue of mitochondrial mutant cells in low glucose, primary screen, MELAS cybrids, Rieske KO mouse fibroblasts, CellTiter-Glo (AID 1508586;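 active means mean z-score across replicates of 1.96 or higher in either the MELAS or the Rieske mutant cell line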;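 further: z relative to plate mean and SD of compound and empty wells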)
[6] = biological target: NAD(+) hydrolase SARM1 (Homo sapiens) (UniProt Q6SZW1); assay: SARM1 TIR NADase inhibitors, cell lysate, NAD-Glo luminescence (AID 1508614;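 active means compound whose remaining NAD level is above about 45 nM, limit read from the data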); settings: SAM-TIR HEK293T lysate NADase, at 1 µM, stronger effect = higher value
[7] = viability rescue of complex I mutant cybrids, primary screen, cell-based, galactose medium, ATP luminescence (AID 1645843;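 active means z-score of at least 1.8 in each of two replicates, scored against plate mean and spread of sample wells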;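 further: positive z means more ATP and so rescue of galactose-driven cybrid death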); settings: complex I mutant cybrid cells, 72 h, stronger effect = higher value
[8] = biological target: Mitogen-activated protein kinase 7 (Homo sapiens) (UniProt Q13164); assay: ERK5 transactivation activators in reporter cells, primary screen, cell-based, HTS (AID 1508626;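 active means luciferase signal above three times the same-plate solvent-only control wells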;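 further: luciferase driven by Gal4-ERK5 fusion binding five Gal4 sites before minimal TATA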); settings: HeLa Gal4-ERK5 transactivation, 18 h, at 5 µM, stronger effect = higher value
[9] = measured here: epithelial PC-3E GFP cell survival
[10] = measured here: mesenchymal TEM4-18 mCherry cell survival
[11] = stronger effect = lower value, cell number ratio, induced over uninduced
[12] = measured here: relative caspase fold change +Dox/-Dox
[13] = measured here: total cells with miR-34 induction, stronger effect = lower value
[14] = measured here: total cells without miR-34 induction
[15] = MELAS cybrid survival, CellTiter-Glo 48 h, stronger effect = higher value
[16] = Rieske KO mouse fibroblast survival, CellTiter-Glo 72 h

NAD(+) hydrolase SARM1 (Homo sapiens), sequence (Q6SZW1 whole entry, looked up): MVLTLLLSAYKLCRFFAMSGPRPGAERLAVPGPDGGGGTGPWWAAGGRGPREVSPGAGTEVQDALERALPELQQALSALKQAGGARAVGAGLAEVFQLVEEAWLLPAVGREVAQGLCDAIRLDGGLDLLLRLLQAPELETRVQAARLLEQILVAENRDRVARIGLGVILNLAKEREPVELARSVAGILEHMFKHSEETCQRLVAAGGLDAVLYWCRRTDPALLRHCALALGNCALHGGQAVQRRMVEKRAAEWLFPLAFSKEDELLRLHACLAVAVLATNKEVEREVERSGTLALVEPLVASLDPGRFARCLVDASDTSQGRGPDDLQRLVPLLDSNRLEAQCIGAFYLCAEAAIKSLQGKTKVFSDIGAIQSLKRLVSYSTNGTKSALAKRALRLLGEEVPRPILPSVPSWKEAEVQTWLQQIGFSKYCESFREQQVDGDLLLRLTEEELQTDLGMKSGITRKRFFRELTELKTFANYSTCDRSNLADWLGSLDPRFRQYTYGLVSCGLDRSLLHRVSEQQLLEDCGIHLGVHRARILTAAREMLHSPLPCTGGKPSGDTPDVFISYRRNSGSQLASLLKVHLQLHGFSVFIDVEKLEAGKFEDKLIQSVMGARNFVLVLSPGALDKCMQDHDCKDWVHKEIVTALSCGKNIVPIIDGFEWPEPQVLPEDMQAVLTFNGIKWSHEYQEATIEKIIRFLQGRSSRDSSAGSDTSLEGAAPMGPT
Mitogen-activated protein kinase 7 (Homo sapiens), sequence (Q13164 whole entry, looked up, the tested form may be a part): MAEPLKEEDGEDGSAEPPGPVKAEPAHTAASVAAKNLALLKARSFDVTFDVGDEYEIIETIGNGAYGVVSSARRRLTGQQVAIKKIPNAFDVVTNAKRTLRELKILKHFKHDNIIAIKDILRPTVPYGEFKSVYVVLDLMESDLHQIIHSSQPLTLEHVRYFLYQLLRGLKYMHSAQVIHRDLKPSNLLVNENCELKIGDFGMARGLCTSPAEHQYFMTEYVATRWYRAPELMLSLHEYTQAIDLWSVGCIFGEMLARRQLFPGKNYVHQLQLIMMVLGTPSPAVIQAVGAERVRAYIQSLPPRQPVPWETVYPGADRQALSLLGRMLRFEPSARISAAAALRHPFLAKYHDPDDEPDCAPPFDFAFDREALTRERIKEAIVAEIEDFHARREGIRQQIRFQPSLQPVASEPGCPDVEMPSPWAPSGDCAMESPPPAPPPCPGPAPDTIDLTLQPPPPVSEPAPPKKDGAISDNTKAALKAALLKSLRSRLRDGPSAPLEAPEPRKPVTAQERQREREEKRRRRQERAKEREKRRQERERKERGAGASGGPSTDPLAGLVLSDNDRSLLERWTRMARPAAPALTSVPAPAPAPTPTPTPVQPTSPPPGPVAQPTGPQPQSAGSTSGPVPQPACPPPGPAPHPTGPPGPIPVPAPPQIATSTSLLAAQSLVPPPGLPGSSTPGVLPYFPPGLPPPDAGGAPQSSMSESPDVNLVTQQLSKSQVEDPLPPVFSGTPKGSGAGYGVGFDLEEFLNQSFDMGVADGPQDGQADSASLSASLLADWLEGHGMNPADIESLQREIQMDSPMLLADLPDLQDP

SMILES	survival [1]	parasite load remaining [2]	viability [2]	red/green cell ratio (normalised) [3]	normalised cell number [3, 9]	normalised cell number [3, 10]	fold change [4, 11]	fold change [4, 12]	cell count [4, 13]	cell count [4, 14]	z-score [5, 15]	z-score [5, 16]	remaining NAD [6]	z-score [7]	luciferase signal [8]
O=C(O)Cc1cc(I)c(Oc2ccc(O)c(I)c2)c(I)c1	18.8 (inactive)	35.5% (inactive) and 118% (inactive)	46% and 91.7%	0.98 (inactive)	1.1	1.08	1.03 (inactive) and 0.918 (inactive) and 0.892 (inactive)	0.599 and 1.29 and 1.64	7190 and 8760 and 9000	6990 and 9530 and 10100	-0.0879 and -3.89 (inactive)	5.02 and -3.53	10 nM (inactive)	–	–
C=CCOC(Cn1ccnc1)c1ccc(Cl)cc1Cl (stereo unspecified)	5.75 (inactive)	62.3% (inactive) and 49.7% (inactive)	79.2% and 101%	1.13 (inactive)	1.28	1.45	0.977 (inactive) and 1.23 (inactive)	0.912 and 0.451	7830 and 4360	8020 and 3550	-0.315 (inactive)	-1.27	10 nM (inactive)	–	–
CC1(O)CCOC(=O)C1 (stereo unspecified)	–	86.9% (inactive)	107%	1.07 (inactive)	0.95	1.02	0.969 (inactive)	0.886	8270	8540	-0.827 (inactive)	-0.633	–	–	–
CN(C)c1cnccn1	–	–	–	1.02 (inactive)	0.95	0.97	0.783 (inactive)	1.07	6710	8560	–	–	10 nM (inactive)	–	–
Cc1cc(-c2ccc(N=Nc3ccc4c(S(=O)(=O)O)cc(S(=O)(=O)O)c(N)c4c3O)c(C)c2)ccc1N=Nc1ccc2c(S(=O)(=O)O)cc(S(=O)(=O)O)c(N)c2c1O	–	–	–	0.96 (inactive)	0.99	0.95	0.905 (inactive)	0.718	8810	9740	–	–	10 nM (inactive)	–	–
CCC(=O)O[C@H](CC(=O)O)C[N+](C)(C)C	–	–	–	1.18 (inactive)	1.03	1.22	0.986 (inactive)	0.77	8930	9060	–	–	10 nM (inactive)	–	–
CC(C)[C@H](N)C(=O)OCC(CO)OCn1cnc2c(=O)[nH]c(N)nc21 (stereo partly specified)	–	–	–	0.79 (inactive)	1.28	1.01	0.935 (inactive)	0.843	8710	9320	–	–	10 nM (inactive)	–	–
CCCCCCCC/C=C\CCCCCCCC(=O)O	–	–	–	1.2 (inactive)	0.8	0.96	0.965 (inactive) and 1.03 (inactive)	0.674 and 0.77	8820 and 6040	9140 and 5860	–	–	10 nM (inactive)	–	–
Nc1ccn(C2CSC(CO)O2)c(=O)n1 (stereo unspecified)	–	–	–	1 (inactive)	1.14	1.13	0.986 (inactive) and 0.882 (inactive)	1.5 and 0.897	10000 and 7840	10200 and 8880	-0.261 (inactive)	0.414	–	1.16 (inactive)	–
O=C(O)C1CSCN1 (stereo unspecified)	–	–	–	0.88 (inactive)	1.25	1.1	0.957 (inactive)	0.618	9140	9550	–	–	10 nM (inactive)	–	–
O=C1c2ccccc2C(=O)C1c1ccc(Cl)cc1	–	–	–	0.87 (inactive)	1.18	1.03	0.921 (inactive)	1.21	7610	8270	–	–	10 nM (inactive)	–	–
CC(C)Nc1ncccn1	–	–	–	0.89 (inactive)	1.16	1.03	0.885 (inactive)	0.978	8370	9450	–	–	10 nM (inactive)	–	–
CC(CCc1ccc(O)cc1)NCC(O)c1ccc(O)cc1 (stereo unspecified)	–	46.7% (inactive)	106%	0.98 (inactive)	0.86	0.84	0.934 (inactive) and 0.886 (inactive)	0.997 and 0.914	8460 and 9910	9050 and 11200	0.268 (inactive)	0.193	10 nM (inactive)	0.065 (inactive)	–
Oc1ccc2ccccc2c1	–	–	–	0.96 (inactive)	0.82	0.79	0.874 (inactive)	1.01	7170	8200	–	–	10 nM (inactive)	–	–
CCC[C@@H]1C[C@@H](C(=O)N[C@@H](C2O[C@H](SC)[C@H](O)[C@@H](O)[C@H]2O)[C@H](C)Cl)N(C)C1 (stereo partly specified)	18.7 (inactive)	39.2% (inactive) and 98.8% (inactive) and 83.4% (inactive)	46.1% and 89% and 92.6%	1.26 (inactive)	1.17	1.47	0.895 (inactive) and 0.881 (inactive)	1.74 and 1.41	9010 and 10700	10100 and 12200	0.619 (inactive)	-0.624	–	–	–
CCOC(=O)COc1ccc2c(=O)cc(-c3ccccc3)oc2c1	–	–	–	0.96 (inactive)	0.88	0.85	0.922 (inactive)	0.974	8170	8860	–	–	10 nM (inactive)	–	–
CC1(C)OC(=O)C(OCC2CC2)=C1c1ccc(S(C)(=O)=O)cc1	–	–	–	1.08 (inactive)	1.02	1.1	0.945 (inactive)	0.86	8900	9420	–	–	10 nM (inactive)	–	–
COc1cc(/C=C/C(=O)N2CCC=CC2=O)cc(OC)c1OC	0.417 (inactive)	-9.42% (inactive) and 36.9% (inactive)	36.5% and 76.3%	1.8 (active)	0.39	0.7	0.965 (inactive)	1.26	3400	3530	–	–	–	–	460 AU (active)
